Where “and” joins values, the source holds several entries; their conditions need not be identical. Equal values may be shown once. In all, about 230,000 compounds went through this assay and about 310 (0.13%) were called active. Roughly 2% stayed inconclusive and do not appear here. Calls follow the shape of the dose curve; as a rule, active = well fitted activation curve with a large enough effect; inconclusive = small, poorly fitted or top-dose-only effect; inactive = no such curve, though single readings can be large or run the other way. This excerpt belongs to a sample that is enriched for actives.
Assay: qHTS Multiplex Assay to Identify Dual Action Probes in a Cell Model of Huntington: Cytoprotection (ATP); also: nearly all actives have a fitted effect of over 45% in size;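 as to cytoprotection (ATP increase): toxic huntingtin expression switched on by the ecdysone agonist tebufenozide; % of control where 0% means no effect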
Details: PC12 HTT-Q103 induced, ATP luminescence, 40 h; series mostly up to 56.4 µM; cytoprotection (ATP increase): at the top concentration
Text: NIH Chemical Genomics Center [NCGC]
NIH Molecular Libraries Probe Production centers Network [MLPCN]
Assay Submitter (PI): Wei Zheng
Huntington's disease is a neurodegenerative disorder caused by a trinucleotide repeat expansion in Exon 1 of the Huntingtin gene. The CAG trinucleotide encodes glutamine and polyglutamine expansions cause cell death in selective areas of the brain. Huntington polyglutamine repeats have the tendency to form aggregates which are observable in later stages of the disease. The exact nature of the aggregates, whether toxic, protective, or insignificant, is unclear.
A stable PC12 cell line containing a gene fusion of Exon 1 of the Huntingtin gene linked to GFP under the control of the inducible ecdysone promoter were used as the cell-based model of Huntington Disease for high throughput screening. Exon 1 of the Huntingtin gene contained an expansion of 103 polyglutamines (Q103) which, when expressed, caused cell death and distinct, bright GFP aggregates. The amount of cell death and the size and intensity of GFP aggregates increased over time and induction level. The cell death were quantified with a measurement of ATP content in the cells. A maximal 40-50% of cell death was observed when the Huntington gene was induced in this cell line.
We optimized this assay in a homogeneous 1536 well format. A quantitative high throughput screen (qHTS) was conducted on the PC12 cells which were induced to express the toxic fusion construct. Small molecules which prevented cell death were identified by using a luminescent ATP quantification method (Perkin Elmer's ATPlite).
PC12 cells stably containing a construct with an ecdysone inducible promoter expressing GFP fused to the exon 1 of HTTQ103 (Huntington protein which containing a 103 ployglutamine expansion) were used.
NCGC Assay Protocol Summary:
Sequence, Parameter, Description
1, Reagent, 5 uL 1500 cells/well 1536 TC treated White clear bottom plate
2, Compound, 23 nL Tebufenozide inducer (100 nM final) to all columns
3, Compound, 23 nL 40 uM to 0.5 nM Libraries
5, Reagent, 5 ul ATPLite cell death assay reagent
6, Detector, 4 sec integration with a Viewlux Luminescent
Media consisted of phenol red free DMEM + 5% equine serum (Hyclone # SH30072.03 ), 5% supplemented Bovine Calf Serum (Hyclone # SH30074.03 ), 1x pen/strep, no G418
Control columns: 1 = DMSO, 2= 2 uM teb dilns (1:1), 4 = 100 nM Teb inducer. Sample columns received 100 nM Teb.

Q: With `CC(C)(O)/C=C\C(=O)[C@](C)(O)[C@H]1[C@H](O)C[C@]2(C)[C@@H]3CC=C4[C@@H](C=C(O)C(=O)C4(C)C)[C@]3(C)C(=O)C[C@@]12C` as the compound, how does the Potency read?
A: 5.01 µM (active)

Q: For `C[N+]1(C)C2CC(OC(=O)C(CO)c3ccccc3)CC1[C@@H]1O[C@H]21` (some centres undefined), which cytoprotection (ATP increase) is on record?
A: 17.6% [at 1.9 µM] (inactive) and 4.91% [at 1.9 µM] (inactive)

Q: Which “cytoprotection (ATP increase)” value does the source give for `CC1=CC(=O)C2=C(C)C[C@H](O)[C@@H]3[C@@H](OC(=O)[C@H]3C)[C@H]12` here?
A: -1.12% (inactive)

Q: With `CC(C)(O)[C@H]1[C@H]2OC(=O)[C@@H]1[C@]1(O)C[C@H]3O[C@]34C(=O)O[C@H]2[C@]14C` as the compound, how does the “cytoprotection (ATP increase)” value read?
A: -10.1% (inactive)

— PubChem BioAssay AID1471 (National Center for Advancing Translational Sciences (NCATS), 2008)
